Rab9 promoter act: Rab9 promoter activation. Huh7 Rab9 promoter-luciferase reporter, luminescence, 24 h. 320,000 compounds, 2.8% hits. Potency, µM (doses to about 9.22 µM), actives largely listed as activators; also: nearly all actives have a fitted effect of over 60% in size
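Measured in stably transfected Huh7 cells bearing a Rab9 promoter–luciferase construct: 24 h compound treatment at 37 °C, followed by luminescence detection.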
FLuc modulator: counter-screen for miR-21 project: firefly luciferase inhibitors or activators | P08659 | purified FLuc, Km substrates, luminescence inhibition | Potency, µM (series often up to 57.5 µM), most hits filed as inhibitors | 360,000 compounds, 6.9% hits | AID 588342; also: nearly all actives have a fitted effect of over 55% in size
Target sequence (P08659 whole entry, looked up): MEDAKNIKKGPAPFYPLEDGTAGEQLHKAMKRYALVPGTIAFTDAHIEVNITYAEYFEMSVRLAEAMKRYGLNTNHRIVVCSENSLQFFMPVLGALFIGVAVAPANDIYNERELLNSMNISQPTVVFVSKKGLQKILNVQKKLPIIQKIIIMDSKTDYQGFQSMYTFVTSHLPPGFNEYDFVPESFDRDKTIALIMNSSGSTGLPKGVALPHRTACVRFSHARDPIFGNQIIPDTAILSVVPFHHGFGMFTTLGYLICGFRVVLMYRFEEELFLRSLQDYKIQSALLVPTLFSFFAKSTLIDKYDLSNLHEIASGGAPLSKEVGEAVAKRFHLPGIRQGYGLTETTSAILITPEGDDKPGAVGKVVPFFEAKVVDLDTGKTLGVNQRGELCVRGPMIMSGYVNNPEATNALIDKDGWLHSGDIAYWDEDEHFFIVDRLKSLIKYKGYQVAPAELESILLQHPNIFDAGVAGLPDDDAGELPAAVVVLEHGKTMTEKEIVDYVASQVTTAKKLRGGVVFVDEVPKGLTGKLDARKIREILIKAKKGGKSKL
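Purified P. pyralis luciferase, 10 nM final, with Km-level 10 uM D-luciferin and 10 uM ATP in 50 mM Tris acetate pH 7.5, 10 mM Mg acetate, 0.01% Tween-20, 0.05% BSA; 6-point qHTS titration about 60 µM downward; luminescence read.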
SMN2 splice up: enhancers of SMN2 splice variant expression; Potency, µM (highest dose often 46.1 µM), most hits filed as activators; HEK293 SMN2-luciferase splicing reporter, luminescence, 30-36 h; 210,000 compounds, 2.8% hits; also: nearly all actives have a fitted effect of over 55% in size
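HEK293 cells carry an SMN2 minigene-luciferase reporter in which exon 7 inclusion puts luciferase in frame. Cells were seeded at 2000 cells/well, attached for 10-12 hours, then exposed to compounds for 30-36 hours at 37C before ONE-Glo luminescence.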
NPC1 prom act: activators of NPC1 promoter; Huh7 NPC1 promoter luciferase reporter, 24 h; Potency, µM (titrated, usually from 9.22 µM), actives largely listed as activators; 320,000 compounds, 2.4% hits; AID 485313; also: nearly all actives have a fitted effect of over 60% in size
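Luminescence from an NPC1 promoter-driven luciferase reporter in stably transfected Huh7 cells was measured after 24 h compound treatment at 37 °C, followed by 10 min ambient incubation with luciferase detection reagent.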
ELG1 genotox: induces genotoxicity in HEK293T cells with luciferase-tagged ELG1 | HEK293T ELG1-luciferase reporter, luminescence, 16 h | Potency, µM (titrated, usually from 46 µM), hits mostly activators | 330,000 compounds, 1.3% hits | AID 504466; also: nearly all actives have a fitted effect of over 60% in size
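ELG1-luciferase HEK293T cells, 2,000/well; compound pinned in; 16 hr, 37 °C, 5% CO2; ONE-Glo, 30 min RT; luminescence on CCD imager.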
A number is an active result; . = inactive; ? = inconclusive; / = no result shown; [ ] = another dose, or the depositor's remark. Rows were chosen to be rich in hits. Some 7.4% of all compounds tested hit in one or more screens of this group. Calls follow the shape of the dose curve; as a rule, active = well fitted curve in the direction sought with a large enough effect; inconclusive = small, poorly fitted or top-dose-only effect, or another doubt; inactive = no such curve, though single readings can be large; an effect the other way counts as inactive or inconclusive.

SMILES	Rab9 promoter act	FLuc modulator	SMN2 splice up	NPC1 prom act	ELG1 genotox
CCOC(=O)CN1CCc2c(C)nc3c(-c4ccc(OC)c(OC)c4)cnn3c21	.	.	.	.	.
COc1ccccc1Nc1nc(C)cs1	.	27µM	?	.	.
CNc1nnc(-c2ccncc2)s1	.	.	.	.	.
CC(=O)[C@H](C(=N)C#N)C(=O)Nc1ccccc1	/	/	.[9.22 µM]	/	/
Cc1cccc(NC(=O)CSc2nc(=O)n(Cc3ccncc3)c3c2CCC3)c1C	/	.	/	/	/
COc1ccc(NC(=O)Nc2cccc3c2O[C@H](CN(C)S(C)(=O)=O)[C@@H](C)CN([C@H](C)CO)C3=O)cc1	/	/	/	/	.
CNC(=O)c1c(NC(=O)c2ccc(S(=O)(=O)N3CCCC(C)C3)cc2)sc2c1CCC2 (stereo not drawn)	/	.	/	/	/
COc1cccc(-c2cc(C(=O)Nc3cccc(O)c3)no2)c1	?	0.43µM	.	?	?
COc1ccc(NC(=O)c2cccnc2)cc1	.	.	/	.	.
O=C(Nc1ccc(Cl)c(Cl)c1)c1ccc(Cl)c(Cl)c1	3.5µM	12µM	/	3.5µM	.
CCN(CC)c1ccc(NC(=O)c2sc3ccccc3c2Cl)cc1	/	?	.	/	/
COc1cccc(NC(=O)COC(=O)c2ccc(C)c(S(=O)(=O)N3CCCCC3)c2)c1	.	.	/	.	.
Cc1ccccc1-c1nn2c(=O)cc(CN3CCN(C(=O)c4ccccc4Br)CC3)nc2s1	/	.	/	/	/
CCc1ccccc1NC(=O)Nc1ccsc1C(=O)OC	.	?	/	.	.
O=C(Nc1ccc2c(c1)OCCO2)c1coc2ccccc2c1=O	.	0.76µM	.	.	?
CC(=O)Oc1ccc(C(=O)Nc2ccc3c(c2)OCCO3)cc1	1.6µM	11µM	/	1µM	?
CC(C)[C@@H](CC(=O)N[C@@H]1CCCC[C@H]1C(=O)N[C@H](CC(=O)N[C@@H](CCC(=O)O)CC(=O)O)Cc1ccccc1)NC(=O)C[C@H](Cc1ccccc1)NC(=O)[C@@H]1CCCC[C@H]1N	/	/	.	/	/
c1ccc(-c2csc(N3CCSCC3)n2)cc1	?	23.9µM	.	.	.
Cc1cccc(-n2ncc3c(NCCN4CCOCC4)ncnc32)c1	.	?	.	.	.
O=C(Nc1ccc(F)cc1)c1ccc(CSc2ccccc2)o1	.	15µM	.	.	.
CCc1nn(CC(=O)NCc2ccco2)c(=O)c2cc3c(OC)cccc3n12	/	.	.	/	/
Nc1c(C(=O)Nc2ccccc2F)sc2nc(-c3ccco3)ccc12	?	?	.	?	?
Cc1ccc(NC(=O)CSc2nnc(NC(=O)c3ccc(S(=O)(=O)N4CCOCC4)cc3)s2)cc1	.	2.7µM	?	.	.
CN1OC(COC(=O)c2ccccc2)CC1c1ccccc1 (stereo not drawn)	.	6.7µM	.	?	.
Cc1cc(C(=O)COC(=O)c2ccc3c(c2)OCO3)c(C)n1Cc1cccs1	4µM	2.7µM	.	3.5µM	23µM
SMILES	Rab9 promoter act	FLuc modulator	SMN2 splice up	NPC1 prom act	ELG1 genotox
CCCN1CCC(=O)N([C@H](CSc2ccc(C)cc2)c2ccccc2)CC1	?	15.1µM	/	?	.
O=c1[nH]c(-c2ccccn2)cc2ccccc12	?	16.9µM	15.8µM	?	?
COc1cccc(OC)c1C(=O)Nc1ccc2c(c1)OCCO2	.	.	.	.	.
c1ccc2c(OCCCN3CCCCCC3)cccc2c1	.	.	/	.	.
C/C(=N/NC(=O)c1cc(C(C)C)[nH]n1)c1cccs1	0.5µM	5.4µM	11µM	0.4µM	?
CC(C)Oc1ccccc1/C=N/Nc1ccccc1[N+](=O)[O-]	?	?	.	?	.
O=C(COc1ccc2ccccc2c1Br)Nc1ncn[nH]1	.	13.5µM	.	.	?
Cc1ccc(NC(=O)C2Cc3ccccc3C(=O)O2)cc1 (stereo not drawn)	?	?	.	?	?
COc1ccc(F)cc1S(=O)(=O)NCC(c1ccco1)S(=O)(=O)c1ccc(F)cc1 (stereo not drawn)	/	.	/	/	/
C=CCNC(=O)c1cc(-c2ccc3c(c2)OCO3)on1	0.562µM	2.13µM	/	0.447µM	?
CCOc1ccc(/C=C2\SC(=S)NC2=O)cc1OC	.	12µM	/	.	.
O=[N+]([O-])c1cccc(-c2nc3ccc([N+](=O)[O-])cc3[nH]2)c1	3.98µM	?	.	.	.
CCCN(Cc1cc2cc(C)ccc2[nH]c1=O)C(=O)c1cccc(Cl)c1	/	.	.	/	/
COC(=O)c1ccc2c(c1)N(C)S(=O)(=O)c1cnc(SCC(=O)C(C)(C)C)nc1-2	.	.	/	.	.
O=C(Nc1ccc(-c2nc3ncccc3o2)cc1)c1ccco1	1.58µM	8.49µM	?	2.51µM	?
O=C(Nc1ccc2nsnc2c1)N1CCCCCC1	?	16.9µM	.	.	?
Cc1ccc(NC(=O)CNC(=O)c2ccc3c(c2)OCO3)nc1	.	.	/	.	.
Cc1ccc(NC(=O)CN(C)C(=O)COC(=O)CCS(=O)(=O)c2ccc(C)cc2)cc1	.	.	/	.	.
CC(=O)c1ccc(N2C(=NC(=O)CCC3CCCC3)SC3CS(=O)(=O)CC32)cc1 (stereo not drawn)	.	.	/	.	.[9.26 µM]
Cc1ccc(C2=NN=C(NC(=O)CSc3nncn3C)SC2)cc1	1.4µM	2.4µM	8.9µM	2.2µM	?
O=C(NCCc1ccccc1Cl)c1ccc2c(c1)nc1n2CCCCC1	/	0.536µM	/	/	/
O=C(CN1C(=O)C2C3c4ccccc4C(c4ccccc43)C2C1=O)Nc1ccccc1C(=O)O (stereo not drawn)	.	.	.	.	.
CCOC(=O)c1ccc(N/C=C/C(=O)C(C)(C)C)cc1	3.55µM	3.01µM	?	3.55µM	?
Cc1ccc(C(=O)OCc2nc3ccsc3c(=O)[nH]2)o1	.	.	/	.	.
CCOc1ccc2nc(SCC(=O)N(C)C)[nH]c2c1	3.5µM	19µM	.	4µM	16µM
SMILES	Rab9 promoter act	FLuc modulator	SMN2 splice up	NPC1 prom act	ELG1 genotox
CCOC(=O)Cc1csc(NC(=O)CCCc2ccccc2)n1	.	.	/	.	.
NC(=O)C1CCN(C(=O)c2ccc(-c3ccccc3Cl)o2)CC1	2.5µM	9.5µM	/	?	?
CC(C)C[C@H](NC(=O)OC(C)(C)C)C(=O)N/N=C/C1=Cc2ccccc2OC1C (stereo partly drawn)	.	.	.	.	.
CCOC(=O)C1CCCN(C(=O)CN2C(=O)c3ccccc3S2(=O)=O)C1 (stereo not drawn)	/	/	/	/	.
CC(=O)Nc1ccc(S(=O)(=O)NCc2cn3ccsc3n2)cc1	.	.	.	.	.
CCOc1ccc2oc(C(=O)NNC(=O)c3ccccc3O)c(C)c2c1	.	10.7µM	/	.	?
O=C1NC(=Nc2ccccc2)S/C1=C/c1cccs1	?	10.7µM	?	?	?
Cc1cccc(NC(=O)Nc2ccc(S(=O)(=O)Nc3onc(C)c3C)cc2)c1	?	16.9µM	/	.	.
COc1ccc(-c2onc(C)c2C)cc1S(=O)(=O)N(C)Cc1ccccc1	/	.	/	/	/

Compound activity from PubChem.
